Laboratory results reported in the supplement of paper PMC6555819.

Assays:
Test in all cases: PBM binding z-score (relative to random genomic background probes); higher = stronger binding; sequences stand for … in GC…GCGATTGACAGCGTAGAATGAAGG
[1] = tested on: FXR:RXRa (NR concentration 270 nM, RXRa partner concentration 90 nM)
Outline: (§1)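 Regression normalization was applied to scanned fluorescence from custom Agilent 4×180K protein-binding microarrays. Before scanning, arrays were incubated 1 h with ligand-free nuclear receptor dimers, and binding was detected with antibodies against each partner (one per run). Binding z-scores use the random background probes as reference.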

[2] = tested on: LXRa:RXRa (NR concentration 270 nM, RXRa partner concentration 90 nM)
Outline: as §1

[3] = tested on: LXRa homodimer (NR concentration 270 nM)
Outline: as §1

[4] = tested on: LXRb:RXRa (NR concentration 270 nM, RXRa partner concentration 90 nM)
Outline: as §1

[5] = tested on: PPARa:RXRa (NR concentration 270 nM, RXRa partner concentration 90 nM)
Outline: as §1

[6] = tested on: PPARg:RXRa (NR concentration 180 nM, RXRa partner concentration 90 nM)
Outline: as §1

[7] = tested on: PPARg:RXRa 270nM:90nM, anti-RXR (NR concentration 270 nM, RXRa partner concentration 90 nM)
Outline: as §1

[8] = tested on: PPARg:RXRa 30nM:10nM, anti-RXR (NR concentration 30 nM, RXRa partner concentration 10 nM)
Outline: as §1

[9] = tested on: PPARg:RXRa 90nM:30nM, anti-RXR (NR concentration 90 nM, RXRa partner concentration 30 nM)
Outline: as §1

[10] = tested on: PPARg:RXRa DBDmut IVT, anti-RXR (DBD mutation: RXRa K156A/R161A, NR concentration 270 nM, RXRa partner concentration 90 nM)
Outline: as §1

[11] = tested on: PPARg:RXRa IVT, anti-PPARg (NR concentration 270 nM, RXRa partner concentration 90 nM)
Outline: as §1

[12] = tested on: PPARg homodimer (NR concentration 180 nM)
Outline: as §1

[13] = tested on: PXR:RXRa (NR concentration 270 nM, RXRa partner concentration 90 nM)
Outline: as §1

[14] = tested on: PXR homodimer (NR concentration 270 nM)
Outline: as §1

[15] = tested on: RARa:RXR (NR concentration 270 nM, RXRa partner concentration 90 nM)
Outline: as §1

[16] = tested on: RARa homodimer (NR concentration 270 nM)
Outline: as §1

[17] = tested on: RARb:RXRa (NR concentration 270 nM, RXRa partner concentration 90 nM)
Outline: as §1

Row | Sequence | PBM binding z-score [1] | PBM binding z-score [2] | PBM binding z-score [3] | PBM binding z-score [4] | PBM binding z-score [5] | PBM binding z-score [6] | PBM binding z-score [7] | PBM binding z-score [8] | PBM binding z-score [9] | PBM binding z-score [10] | PBM binding z-score [11] | PBM binding z-score [12] | PBM binding z-score [13] | PBM binding z-score [14] | PBM binding z-score [15] | PBM binding z-score [16] | PBM binding z-score [17]
1 | CTATGTAGGTTAAGGGCGTCATTCAGTTTGAAAG | 0.15 | 0.294 | -0.263 | 0.367 | 3.53 | 5.29 | 5.64 | 3.36 | 5.17 | 7.33 | 6.94 | 1.62 | 0.377 | 0.443 | 0.584 | -0.284 | 1.27
2 | TCGAGTAGGTTACGGGGGCATTCAGGGATGAAGA | 2.79 | 2.81 | 0.777 | 5.02 | 4.38 | 5.95 | 5.71 | 3.3 | 5.07 | 4.99 | 5.99 | 1.92 |  | 1.53 | 2.98 | 1.5 | 2.61
3 | CCGCGTAGGTTACGAGGGGGCATTCAGTGCGAAT | 2.11 | 7.21 | 1.61 | 6.37 | 3.17 | 0.847 | 2.86 | 0.411 | 2.18 | 1.02 | 2.43 | 1.12 | 4.76 | 4.05 |  | -0.311 | 2.14
4 | TCGAGTAGGTTACTGGGGCATTCAGGGATGAAGA | 0.441 | 0.372 | -0.186 | 0.462 | 3.51 | 4.99 | 4.53 | 2.29 | 3.46 | 5.34 | 6.18 | 0.888 |  | -0.522 | 0.925 | -0.357 | 1.08
5 | CTATATAGGTTAAGGGGGTCATTCAGTTTGAAAG | 6.35 | 5.57 | 2.95 | 6.48 | 6.33 | 8.85 | 8.04 | 6.09 | 8.09 | 7.39 | 7.38 | 4.56 | 6.35 | 12.1 | 6.42 | 1.99 | 3.91
6 | TCGAGTAGGTTACGGGGGCAGTCAGGGATGAAGA | 2.28 | 2.27 | 0.393 | 4.55 | 3.63 | 4.99 | 5.02 | 2.93 | 4.41 | 5 | 5.6 | 2.04 | 2.33 | 1.2 | 2.43 | 0.156 | 2.36
7 | CTATGTAGGTGAAGGGGGTCATTCAGTTTGAAAG | 4.41 | 4.45 | 1.53 | 5.87 | 6.36 |  | 8.53 | 7.28 | 8.98 | 7.88 | 8.11 | 2.81 | 5.89 | 9.91 | 6.01 | 0.852 | 3.52
8 | CCGTGTAGGTTACGAGGGGGCATTCAGTGCGAAT | 2.88 | 7.45 | 2.37 | 6.73 | 3.56 | 2.16 | 3.34 | 1.52 | 2.52 | 3.52 | 4.85 | 2.84 | 5.31 | 7.2 | 3.23 | 1.33 | 2.47
9 | CTATGTAGGTTAAGGGGGTTATTCAGTTTGAAAG | 2.37 | 2.74 | 1.14 | 5.09 | 5.34 | 7.83 | 7.16 | 5.05 | 7.12 | 6.94 | 7.29 | 2.61 | 3.46 | 5.03 |  | 1.62 | 2.24
10 | CCGAGTAGGTTACGAGGGGGCTTTCAGTGCGAAT | 1.47 | 3.54 | 0.44 | 4.05 | 2.66 | 1.29 | 2.7 | 0.558 | 1.82 | 4.79 | 4.3 | 0.789 | 2.01 | 0.241 | 1.55 | -0.415 | 1.41
11 | TCGAGTAGGTTACGGGGGCATTGAGGGATGAAGA | 2.37 | 2.69 | 0.404 | 4.67 | 4.31 | 6.35 | 5.59 | 3.59 | 5.05 | 5.26 | 6.02 | 2.89 |  | 1.71 |  | 0.325 | 2.69
12 | CCGAGTAGGTTACGAGGGGACATTCAGTGCGAAT | 1.08 | 5.68 | 0.00926 | 3.05 | 1.68 | 2.07 | 2.15 | 0.304 | 1.13 | 4.84 | 4.14 | 1.04 | 2.82 | 2.23 | 0.995 | 0.101 | 1.42
13 | CTATGTAGGTTAAGGGGGTCTTTCAGTTTGAAAG | 0.885 | 1.5 | 0.399 | 3.78 | 4.64 | 7.24 | 7.16 | 4.5 | 6.8 | 7.13 | 7.07 | 2.14 | 2.15 | 1.64 | 1.84 | 0.701 | 1.89
14 | CTATGTAGGTTAAGGGGGTCCTTCAGTTTGAAAG | 1.09 | 1.76 | 0.414 | 3.75 | 4.29 | 6.59 | 6.57 | 4.47 | 6.41 | 7.26 | 6.7 | 1.58 | 2.33 | 1.68 | 1.92 | 0.652 | 1.67
15 | TCGAGTAGGTTACGCGGGCATTCAGGGATGAAGA | 0.576 | 0.477 | -0.0246 | -0.00737 | 1.49 | 1.38 | 1.88 | 1.46 | 1.79 | 2.91 | 3.32 | 0.356 |  | -0.508 | 0.641 | -0.865 | 0.946
16 | CCGAGTAGGGTACGAGGGGGCATTCAGTGCGAAT | 1.83 | 4.84 | 0.674 | 4.44 | 2.53 | 0.709 | 1.58 | 0.0374 | 1.17 | 2.87 | 3.56 | 0.861 | 3.15 | 3.37 | 1.71 | -0.0964 | 1.36
17 | CTATGTAGGTTAATGGGGTCATTCAGTTTGAAAG | 5.79 | 5.31 | 3.46 | 5.41 | 6.23 | 7.9 | 7.12 | 4.64 | 6.55 | 7.34 | 7.83 | 3.7 |  | 13.3 | 6.66 | 1.57 | 3.3
